# Reference: the OligoGym collection
# Biological target: IL7
# Assay: pooled miR-30 sensor sort-seq; sequence = guide strand
# Conditions: shRNA
row,Sequence,sensor-assay potency score (higher = more potent)
1,TTTATTTTCTTCCAAACTCTTT,-0.524
2,TATTATTGCAACTGATACCTTA,-0.0538
3,TAGCATCACAGATATGTCTTTT,-0.445
4,TAGGAAACACAAGTCATTCAGT,0.00202
5,TTCTAGTAATACAATATGCATT,-1.23
6,TTGTTTGTATTCATCTTCTAGT,-0.373
7,TTCCTTATTAGCATCACAGATA,-0.731
8,TATCACAATCAGATGATGCTAC,0.423
9,TATCTCTTGTAATAGTCTCTTT,-0.557
10,TAAAGATTTATTTTCTTCCAAA,-1.11
11,TTTTCTTCCAAACTCTTTGTTG,-0.54

# Biological target: ILDR2
# Assay: as above
# Conditions: shRNA
row,Sequence,sensor-assay potency score (higher = more potent)
1,TTCTCTTGCTGAGAGATTGGGC,-0.528
2,TGAACTTCCACTGCACAACTGC,-0.265
3,TTATATCTGCCTCTCATCCTTC,-0.505
4,TAGGACTTGAACTTCCACTGCA,0.867
5,TAATACAGTAATAGAGTCCGCT,0.505
6,TAGTACAGGACCTTCATGGAGT,0.283
7,TCTGCATCATGAACAATCGTGA,-0.116
8,TACAGTAATAGAGTCCGCTGTC,0.133
9,TACTACTCGAACAGTCCTCCTG,0.188
10,TTGTCGGGCACTGTGACCTGAA,-0.304
11,TTGAAGCTACTACTCGAACAGT,-0.815
12,TGAACAATCGTGATCTCTCTGC,-0.125

# Biological target: IMMP2L
# Assay: as above
# Conditions: shRNA
row,Sequence,sensor-assay potency score (higher = more potent)
1,TTCAAGAGCAATCACTCTCTTA,-0.135
2,AATGATACAATGTCACCACGGT,0.432
3,TTCAAAGAAGGCTGCATCGATG,-1.29
4,TTCAAAAGCACCACATCAGATG,-0.957
5,ATCGATGCTCCTTCTACTCTTG,-0.658
6,TCTACTCTTGCCACACAGGCGA,-0.683
7,TCAAAATTCCTCACTTTCCAGT,-0.183
8,TTGATGTATCTTTTCACCCACC,-0.733
9,TATGGTTCTGACAATATCTCCT,0.439
10,TAATGATCTTCTGTTCTGGGTT,-0.0559
11,TAAATATTTCTCGCACAGCATC,-1.39
12,TCTTAATGATCTTCTGTTCTGG,0.00439

# Biological target: INF2
# Assay: as above
# Conditions: shRNA
row,Sequence,sensor-assay potency score (higher = more potent)
1,TTTTGATTAAACCTTGCTGGGC,-0.764
2,TTGCATTTTGATTAAACCTTGC,-0.249
3,TTCATGACAATGCTGAAGCGGT,-0.245
4,TGTTGTAGCATCAAGGCCGGGC,-0.171
5,TAGCTCAAACACCTGCTTCTTC,-0.118
